# Assay results: PubChem BioAssay (EPA / NIEHS)
# Where “and” joins values, the source holds several entries; their conditions need not be identical. Equal entries are not always repeated. Inconclusive results are not listed. Calls of active or inactive are those of the source. Rule for the calls: active = hit-call score of the fitted dose curve at least 0.9, where 1 is the maximum; inconclusive = response in the unintended direction; inactive = score below 0.9.
# Key:
# [1] = target: Cellular tumor antigen p53 (Homo sapiens) (UniProt P04637); assay: TOX21_p53_BLA_p4_ratio: Tox21 HCT-116 p53 Agonism Beta-lactamase Assay, Ratio, Phase 4 (AID 2283601)
# Cellular tumor antigen p53 (Homo sapiens), sequence (P04637 whole entry, looked up): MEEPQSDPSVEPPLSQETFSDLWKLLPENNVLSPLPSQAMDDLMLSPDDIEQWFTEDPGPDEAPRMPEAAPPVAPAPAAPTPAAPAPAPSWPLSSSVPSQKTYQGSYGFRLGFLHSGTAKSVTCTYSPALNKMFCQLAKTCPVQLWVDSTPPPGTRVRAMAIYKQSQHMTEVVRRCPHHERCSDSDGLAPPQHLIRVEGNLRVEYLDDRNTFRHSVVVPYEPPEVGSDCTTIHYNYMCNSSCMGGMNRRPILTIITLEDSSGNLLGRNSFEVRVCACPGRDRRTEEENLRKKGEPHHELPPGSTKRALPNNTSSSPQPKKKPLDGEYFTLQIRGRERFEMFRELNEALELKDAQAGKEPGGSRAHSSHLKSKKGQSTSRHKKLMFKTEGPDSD
# In short: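 Signal is the blue/green (460nm/530nm) ratio of cleaved versus uncleaved CCF4-AM substrate, read after 2 h substrate loading. Cells were HCT116 carrying the p53-responsive beta-lactamase reporter, dosed 16 h at 37C, 5% CO2; CellTiter-Glo measured in parallel.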
# [2] = target: Cellular tumor antigen p53 (Homo sapiens) (UniProt P04637); assay: TOX21_p53_BLA_p5_ratio: Tox21 HCT-116 p53 Agonism Beta-lactamase Assay, Ratio, Phase 5 (AID 2283599)
# In short: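 Beta-lactamase reporter ratio (blue 460 nm over green 530 nm, 405 nm excitation) after 2 h CCF4-AM loading, in HCT-116 cells exposed 16 h at 37 C to compounds pinned at 217-fold dilution. Increases relative to DMSO baseline scored.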
# [3] = TOX21_p53_BLA_p5_viability: Viability Assessment in the Tox21 HCT-116 p53 Agonism Beta-lactamase Assay, Phase 5 (AID 2283600)
# In short: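 Luciferase-coupled ATP quantitation of cells treated for 16 h (37C, 5% CO2) with test chemicals delivered in DMSO via a 217-fold dilution; 4000 cells/well; reagent incubated 30 min at room temperature before luminescence reading.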
# [4] = Tanguay_ZF_120hpf_MORT_legacy: (Legacy) Oregon State University Tanguay Lab 120 Hour Post-fertilization zebrafish Assay for Mortality (AID 2283633)
# In short: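 Dechorionated Tropical 5D wild-type zebrafish embryos, one per well from 6 hpf, were statically exposed at 28C in the dark until 120 hpf (0.64% DMSO final). Mortality was scored as present/absent by brightfield microscopy, fitted positively versus DMSO.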
# [5] = Tanguay_ZF_120hpf_YSE_legacy: (Legacy) Oregon State University Tanguay Lab 120 Hour Post-fertilization zebrafish Assay for Yolk Sac Edema (AID 2283634)
# In short: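 Tropical 5D wild-type embryos, dechorionated with pronase at 4 hpf, were exposed singly from 6 hpf to 120 hpf under static, sealed, dark conditions at 28C with 0.64% DMSO final. Yolk sac edema was scored present/absent by brightfield microscopy.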
# [6] = Tanguay_ZF_120hpf_AXIS_legacy: (Legacy) Oregon State University Tanguay Lab 120 Hour Post-fertilization zebrafish Assay for Body Axis Malformation (AID 2283635)
# In short: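 Tropical 5D wild-type zebrafish embryos, dechorionated with pronase at 4 hpf, were placed singly in wells at 6 hpf and exposed statically to test chemical (0.64% DMSO final) at 28C until 120 hpf, then scored by brightfield for body axis defects.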
# [7] = Tanguay_ZF_120hpf_EYE_legacy: (Legacy) Oregon State University Tanguay Lab 120 Hour Post-fertilization zebrafish Assay for Eye Malformation (AID 2283636);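 note: binary presence or absence of eye malformation scored by brightfield in 120 hpf larvae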
# In short: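 Binary brightfield scoring of eye defects at 120 hpf after static exposure from 6 hpf of single pronase-dechorionated wild-type embryos (28C, 0.64% DMSO). Non-mortality endpoints omitted where embryos died; fit vs DMSO.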
# [8] = Tanguay_ZF_120hpf_SNOU_legacy: (Legacy) Oregon State University Tanguay Lab 120 Hour Post-fertilization zebrafish Assay for Snout Malformation (AID 2283637)
# In short: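 Binary snout-malformation call at 120 hpf in wild-type 5D embryos, chorion removed by pronase, under static exposure from 6 hpf at 28C (0.64% DMSO). Embryos dying by 24 or 120 hpf excluded.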
# [9] = Tanguay_ZF_120hpf_PE_legacy: (Legacy) Oregon State University Tanguay Lab 120 Hour Post-fertilization zebrafish Assay for Pericardial Edema (AID 2283640)
# In short: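 Tropical 5D wild-type zebrafish embryos were exposed statically to 120 hpf at 28C, sealed and foil-covered, in 0.64% DMSO final. Pericardial edema was scored present/absent by brightfield microscopy; dead embryos were not scored.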
# [10] = Tanguay_ZF_120hpf_SOMI_legacy: (Legacy) Oregon State University Tanguay Lab 120 Hour Post-fertilization zebrafish Assay for Somite Malformation (AID 2283647)
# In short: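 Tropical 5D wild-type zebrafish embryos, dechorionated with pronase at 4 hpf, were placed singly at 6 hpf and statically exposed until 120 hpf at 28C in 0.64% DMSO. Somite malformation was scored present/absent by brightfield microscopy versus DMSO.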
# [11] = Tanguay_ZF_120hpf_PFIN_legacy: (Legacy) Oregon State University Tanguay Lab 120 Hour Post-fertilization zebrafish Assay for Pectoral Fin Malformation (AID 2283648);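 note: each larva judged yes or no for fin defect by brightfield with dead larvae skipped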
# In short: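 Pectoral fin malformation was recorded as a binary endpoint at 120 hpf in wild-type Tropical 5D larvae, which had been dechorionated and exposed statically from 6 hpf at 28C in 0.64% DMSO. Dead embryos were excluded.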
# [12] = Tanguay_ZF_120hpf_CFIN_legacy: (Legacy) Oregon State University Tanguay Lab 120 Hour Post-fertilization zebrafish Assay for Caudal Fin Malformation (AID 2283649)
# In short: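 Tropical 5D wild-type embryos, dechorionated with pronase at 4 hpf, were placed singly in wells at 6 hpf and statically exposed to compound at 28C until 120 hpf (0.64% DMSO). Caudal fin malformation was scored present/absent by brightfield microscopy.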
# [13] = Tanguay_ZF_120hpf_CIRC_legacy: (Legacy) Oregon State University Tanguay Lab 120 Hour Post-fertilization zebrafish Assay for Circulatory Malformation (AID 2283651)
# In short: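 Binary circulatory malformation call at 120 hpf by brightfield imaging of zebrafish larvae; chorion removed at 4 hpf, static exposure from 6 hpf in sealed dark plates at 28C, final DMSO 0.64%; non-mortality endpoints skipped if embryo died.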
# [14] = Tanguay_ZF_120hpf_TRUN_legacy: (Legacy) Oregon State University Tanguay Lab 120 Hour Post-fertilization zebrafish Assay for Truncated Body (AID 2283655)
# In short: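 Tropical 5D wild-type embryos, dechorionated with pronase at 4 hpf, were placed singly in wells at 6 hpf and statically exposed at 28C until 120 hpf, final DMSO 0.64%. Truncated body was scored present/absent by brightfield microscopy.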
# [15] = Tanguay_ZF_120hpf_NC_legacy: (Legacy) Oregon State University Tanguay Lab 120 Hour Post-fertilization zebrafish Assay for Notochord and Tail Malformation (AID 2283656)
# In short: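 Binary scoring of notochord distortion by brightfield microscopy; embryos dying were not scored. Wild-type Tropical 5D embryos, chorion removed, exposed singly and statically from 6 to 120 hpf, 28C, sealed, 0.64% DMSO.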
# [16] = Tanguay_ZF_120hpf_JAW_legacy: (Legacy) Oregon State University Tanguay Lab 120 Hour Post-fertilization zebrafish Assay for Jaw Malformation (AID 2283638)
# In short: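 Tropical 5D wild-type embryos, dechorionated with pronase at 4 hpf, were placed singly per well at 6 hpf and statically exposed at 28C until 120 hpf (0.64% DMSO final). Jaw malformation scored as present/absent by brightfield microscopy at 120 hpf, analyzed relative to DMSO.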
# [17] = Tanguay_ZF_120hpf_OTIC_legacy: (Legacy) Oregon State University Tanguay Lab 120 Hour Post-fertilization zebrafish Assay for Otic Vesicle Malformation (AID 2283639)
# In short: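 Binary scoring of otic vesicle defects at 120 hpf in zebrafish (Tropical 5D) held under static exposure at 28C, sealed and shaded, with final DMSO 0.64%. Embryos dying by 24 or 120 hpf excluded; fitted positively against DMSO.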
# [18] = Tanguay_ZF_120hpf_BRAI_legacy: (Legacy) Oregon State University Tanguay Lab 120 Hour Post-fertilization zebrafish Assay for Brain Malformation (AID 2283641)
# In short: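 Tropical 5D wild-type zebrafish embryos were exposed statically in sealed, foil-covered plates at 28C until 120 hpf, with 0.64% (vol/vol) final DMSO. Brain malformation was scored present/absent by brightfield microscopy, relative to DMSO baseline.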
# [19] = Tanguay_ZF_120hpf_PIG_legacy: (Legacy) Oregon State University Tanguay Lab 120 Hour Post-fertilization zebrafish Assay for Pigmentation Malformation (AID 2283650)
# In short: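 Pigment malformation recorded as a binary call at 120 hpf in zebrafish (Tropical 5D) exposed singly from 6 hpf after pronase dechorionation. Static, sealed, 28C exposure, 0.64% DMSO; mortality excludes scoring; positive-direction fit against DMSO.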
# [20] = Tanguay_ZF_120hpf_SWIM_legacy: (Legacy) Oregon State University Tanguay Lab 120 Hour Post-fertilization zebrafish Assay for Swim Bladder Malformation (AID 2283654);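 note: swim bladder malformation in each larva scored yes or no under brightfield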
# In short: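 Scoring is binary for swim bladder defects at 120 hpf, by brightfield inspection of zebrafish larvae. Embryos were exposed singly from 6 hpf after pronase dechorionation, at 28C with 0.64% DMSO; mortality excluded scoring.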
smiles,measurement,setting,value
C[C@H](CCC(=O)O)[C@H]1CC[C@H]2[C@@H]3CC[C@@H]4C[C@H](O)CC[C@]4(C)[C@H]3CC[C@]12C,outcome,[1],inactive
CC(C)Cc1ccc(C(C)C(=O)O)cc1 (centres undefined),outcome,[2],inactive
same,outcome,[3],inactive
[Na+],outcome,[2],inactive
same,outcome,[3],inactive
same,outcome,[1],inactive
CC(C)(CO)CO,outcome,[2],inactive
same,outcome,[3],inactive
CC(=O)OC(C)(C)C1CC=C(C)CC1 (centres undefined),outcome,[2],inactive
same,outcome,[3],inactive
same,outcome,[1],inactive
C=C(C)C(=O)OCCC[Si](OC)(OC)OC,outcome,[2],inactive
same,outcome,[3],inactive
same,outcome,[1],inactive
Nc1cc([N+](=O)[O-])ccc1C(=O)O,outcome,[2],inactive
same,outcome,[3],inactive
same,outcome,[1],inactive
O=S1(=O)CC=CC1,outcome,[2],inactive
same,outcome,[3],inactive
CC(CO)c1ccccc1 (centres undefined),outcome,[2],inactive
same,outcome,[3],inactive
same,outcome,[1],inactive
CCCCCC(=O)O[C@]1(C(C)=O)CC[C@H]2[C@@H]3CCC4=CC(=O)CC[C@]4(C)[C@H]3CC[C@@]21C,outcome,[2],inactive
same,outcome,[3],inactive
same,outcome,[1],inactive
COc1ccc(OC)cc1,outcome,[2],inactive
same,outcome,[3],inactive
same,outcome,[1],inactive
FC(F)(F)c1ccc(Cl)c(Cl)c1,outcome,[2],inactive
same,outcome,[3],inactive
same,outcome,[1],inactive
c1ccc2scnc2c1,outcome,[2],inactive
same,outcome,[3],inactive
same,outcome,[1],inactive
CCCCCCOc1ccc(O)cc1,AC50,[2],52.4 µM (active)
same,outcome,[3],inactive
same,AC50,[1],72.5 µM (active)
OCCCO,outcome,[2],inactive
same,outcome,[3],inactive
same,outcome,[1],inactive
CC(=O)c1ccc(O)cc1,outcome,[2],inactive
same,outcome,[3],inactive
same,outcome,[1],inactive
C=CCCCCCCCCC(=O)OCC,outcome,[2],inactive
same,outcome,[3],inactive
same,outcome,[1],inactive
CCCCCCCC(=O)N(C)C,outcome,[2],inactive
same,outcome,[3],inactive
same,outcome,[1],inactive
NC(=O)NC(N)=O,outcome,[2],inactive
same,outcome,[3],inactive
CCc1cccc(O)c1,outcome,[2],inactive
same,outcome,[3],inactive
same,outcome,[1],inactive
C=COCC1CCC(COC=C)CC1 (centres undefined),outcome,[2],inactive
same,outcome,[3],inactive
same,outcome,[1],inactive
CCNC(=S)NCC,outcome,[2],inactive
same,outcome,[3],inactive
same,outcome,[1],inactive
C=CC(C)CCCC(C)(C)O (centres undefined),outcome,[2],inactive
same,outcome,[3],inactive
same,outcome,[1],inactive
NC(=O)c1cnccn1,outcome,[2],inactive
same,outcome,[3],inactive
same,outcome,[1],inactive
O=c1cc(-c2ccc(O)cc2)oc2cc(O)cc(O)c12,outcome,[2],inactive
same,outcome,[3],inactive
O=Cc1ccccc1O,outcome,[2],inactive
same,outcome,[3],inactive
NC(N)=S,outcome,[2],inactive
same,outcome,[3],inactive
CCC(C)(CCCC(C)C)OC(C)=O (centres undefined),outcome,[2],inactive
same,outcome,[3],inactive
same,outcome,[1],inactive
CCCCCC1C(=O)CCC1CC(=O)OC (centres undefined),outcome,[2],inactive
same,outcome,[3],inactive
CC(C)(C)c1cccc(O)c1,outcome,[2],inactive
same,outcome,[3],inactive
COc1ccc(C(C)=O)cc1,outcome,[2],inactive
same,outcome,[3],inactive
CCOC(=O)CCCCCCCCC(=O)OCC,outcome,[2],inactive
same,outcome,[3],inactive
CCCCCCCCCC(=O)OCC,outcome,[2],inactive
same,outcome,[3],inactive
same,outcome,[1],inactive
COc1ccccc1NC(=O)CC(C)=O,outcome,[2],inactive
same,outcome,[3],inactive
same,outcome,[1],inactive
O=C(OCc1ccccc1)c1ccccc1O,outcome,[2],inactive
same,outcome,[3],inactive
same,outcome,[1],inactive
COc1ccccc1O,outcome,[2],inactive
same,outcome,[3],inactive
CN(C)C,outcome,[2],inactive
same,outcome,[1],inactive
CC(=O)Oc1c(C)c(C)c2c(c1C)CC[C@@](C)(CCC[C@H](C)CCC[C@H](C)CCCC(C)C)O2,outcome,[2],inactive
same,outcome,[3],inactive
same,outcome,[1],inactive
CC(=O)C1C(=O)C=C(C)OC1=O (centres undefined),outcome,[2],inactive
same,outcome,[1],inactive
C=CC(C)(CCC=C(C)C)OC(=O)CC (centres undefined),outcome,[2],inactive
same,outcome,[1],inactive
CCCCCCCC1CCCC1=O (centres undefined),outcome,[2],inactive
same,outcome,[1],inactive
CC(=O)c1ccc2ccccc2c1,outcome,[2],inactive
same,outcome,[3],inactive
same,outcome,[1],inactive
O=C(c1ccc(OCCN2CCCCC2)cc1)c1c(-c2ccc(O)cc2)sc2cc(O)ccc12,AC50,[2],72.8 µM (active) and 81.5 µM (active) and 36.2 µM (active)
same,AC50,[3],77.6 µM (active) and 87.9 µM (active) and 41.9 µM (active)
same,AC50,[1],69.6 µM (active) and 69.3 µM (active) and 36.5 µM (active)
same,outcome,[4],inactive
same,outcome,[5],inactive
same,outcome,[6],inactive
same,outcome,[7],inactive
same,outcome,[8],inactive
same,outcome,[9],inactive
same,outcome,[10],inactive
same,outcome,[11],inactive
same,outcome,[12],inactive
same,outcome,[13],inactive
same,outcome,[14],inactive
same,outcome,[15],inactive
COc1ccc2[nH]cc(CCNC(C)=O)c2c1,outcome,[2],inactive
same,outcome,[1],inactive
C=C(C)C(N)=O,outcome,[2],inactive
same,outcome,[3],inactive
same,outcome,[1],inactive
same,outcome,[4],inactive
same,outcome,[5],inactive
same,outcome,[6],inactive
same,outcome,[7],inactive
same,outcome,[16],inactive
same,outcome,[17],inactive
same,outcome,[9],inactive
same,outcome,[18],inactive
same,outcome,[10],inactive
same,outcome,[11],inactive
same,outcome,[12],inactive
same,outcome,[19],inactive
same,outcome,[13],inactive
same,outcome,[20],inactive
same,outcome,[14],inactive
same,outcome,[15],inactive
C=CCOC(=O)/C=C\C(=O)OCC=C,outcome,[2],inactive
same,outcome,[1],inactive
CC(O)COCC(C)O (centres undefined),outcome,[2],inactive
same,outcome,[1],inactive
CCOC(=O)COC(=O)c1ccccc1C(=O)OCC,outcome,[2],inactive
same,outcome,[1],inactive
c1ccc(-c2nn[nH]n2)cc1,outcome,[2],inactive
same,outcome,[1],inactive
CCC(C)COC(=O)CC(C)C (centres undefined),outcome,[2],inactive
same,outcome,[1],inactive
